Laboratory results as given in PubChem BioAssay (NCI).
About 79,000 compounds went through this panel and 15% of them were active in at least one assay; those are over-represented in the sample as a whole. Values without a mark were called inactive. Activity calls are given as the source filed them. Cut-off read from the data, not from the text of the source: active = growth inhibition above about 70%; inactive = the rest.

Legend:
[1] = NCI Yeast Anticancer Drug Screen. Data for the rad50 strain (AID 155);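 note: 0% = growth of vehicle-only cultures of the same strain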; conditions: S. cerevisiae rad50 strain growth inhibition; at 50.0 µM; stronger effect = higher value
Summary of the method: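 Vehicle-treated cultures provide the reference for the growth inhibition reported for compound-exposed, repair-deficient yeast.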

[2] = NCI Yeast Anticancer Drug Screen. Data for the mec2-1 strain (AID 157); conditions: S. cerevisiae mec2-1 strain, at 50.0 µM, stronger effect = higher value
Summary of the method: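 Strain: mec2-1 (DNA repair/cell cycle alteration). Compound exposure, then growth measured; inhibition expressed relative to vehicle.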

[3] = NCI Yeast Anticancer Drug Screen. Data for the sgs1 mgt1 strain (AID 161);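 note: 0% = growth of cultures given vehicle only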; conditions: S. cerevisiae sgs1 mgt1 strain, at 50.0 µM, stronger effect = higher value
Summary of the method: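 Inhibition of yeast growth, normalised to vehicle-treated controls, is reported for a strain bearing genetic alterations in DNA damage repair.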

[4] = NCI Yeast Anticancer Drug Screen. Data for the cln2 rad14 strain (AID 165);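 note: 0% = growth equal to vehicle treated cultures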; conditions: S. cerevisiae cln2 rad14 strain, at 50.0 µM, stronger effect = higher value
Summary of the method: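 Compounds are applied to the cln2 rad14 yeast strain, and growth is then compared with that of vehicle-treated cultures to give inhibition.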

[5] = NCI Yeast Anticancer Drug Screen. Data for the bub3 strain (AID 167); conditions: S. cerevisiae bub3 mutant strain, at 50.0 µM, stronger effect = higher value
Summary of the method: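 Mutant yeast screening strain plus compound; vehicle-treated cultures serve as the 0% inhibition reference.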

[6] = NCI Yeast Anticancer Drug Screen. Data for the mlh1 rad18 strain (AID 175); conditions: S. cerevisiae mlh1 rad18 strain growth inhibition; at 50.0 µM; stronger effect = higher value
Summary of the method: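 Read-out is yeast growth inhibition, calculated against vehicle-only controls. The compound was applied to a strain engineered with DNA damage repair alterations.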

SMILES	growth inhibition [1]	growth inhibition [2]	growth inhibition [3]	growth inhibition [4]	growth inhibition [5]	growth inhibition [6]
CC(=O)OC1CCCCCCC1	-13.2%	14.6%	15.5%	-3.2%	19.5%	6.05%
CC1=C(C(=O)Nc2c(C)cccc2C)C(c2ccccc2Cl)C(C(=O)Nc2c(C)cccc2C)=C(C)N1	-39.4%	-6.4%	-27.4%	-20.9%	-13.8%	-11.7%
CC12CCCC3(CC(=O)C(C)(C)C3C(=O)C1)C2 (configuration not stated)	-13.9%	-16.1%	-18.4%	10.2%	9.6%	6.2%
O=S(=O)(CCc1ccccc1)c1nc2ccccc2s1	-1.5%	-1.85%	-2.8%	-11.9%	-37.5%	-11.5%
CC1Cc2cc(O)ccc2C2[C@@H]1C1CC[C@H](O)[C@@]1(C)C[C@@H]2O[N+](=O)[O-] (some centres not stated)	18.5%	19.7%	55.8%	47.3%	60.9%	83% (active)
O=CC(O)C(O)C(O)C1CNC(=S)O1 (configuration not stated)	4.9%	-14.7%	-10.3%	-2.25%	4.05%	6.9%
O=C(Nc1ccc(F)c([N+](=O)[O-])c1)N(Cc1ccccc1)c1ccccc1	8.05%	1.05%	1.55%	5.95%	26.9%	16.9%
CC(=O)c1c[nH]cc1CO	-1.7%	7.8%	8.85%	11.3%	11.6%	-7.75%
O=C(CC1=NC2NN(c3ccccc3)C(=O)C2=C1CC(=O)c1ccc([N+](=O)[O-])cc1)c1ccc([N+](=O)[O-])cc1 (configuration not stated)	42.1%	-11.4%	3.4%	2.7%	19.9%	32%
Oc1ccc2ccccc2c1C=Nc1ccc(SSc2ccc(N=Cc3c(O)ccc4ccccc34)cc2)cc1	-6.6%	-10.1%	-19.6%	-59.5%	0.9%	-3.1%
COc1ccc(C(=O)/C=C/C(C)=C/C=N/N(C)c2ccccc2)cc1	14%	18.4%	-0.5%	-39.9%	17.1%	17.8%
CCOC(=O)c1ccc(NCCCNc2ccc(C(=O)OCC)cc2)cc1	-8.05%	13.8%	1.45%	0.35%	4.7%	9.5%
N#C/C=C/c1cccc(Cl)c1	39.1%	7.9%	1.9%	14.3%	14.3%	16.9%
CCOC1C=CCCO1 (configuration not stated)	20%	-2.7%	8.65%	-6.55%	-7.2%	5.65%
CCOc1ccccc1C(=O)Oc1ccc(C)cc1	-4.6%	-19.2%	7.1%	-3.85%	-5.5%	24.1%
Cn1cc(-c2ccccc2)cc1-c1ccccc1	-11.4%	6.6%	-4.5%	4.9%	-14.9%	9.75%
CCOc1ccccc1C1=CCCCCC1	-0.65%	-5%	-9%	-24.6%	-10%	1.3%
COC(=O)CCC(N)C(=O)O (configuration not stated)	10.2%	-11.2%	-7.15%	-10.3%	-24.9%	-4.2%
CC(C)C(CNC(=O)c1ccc([N+](=O)[O-])cc1)(C(C)C)C(C)C	-2.6%	-36.2%	-3.85%	-3.7%	17.8%	-1.65%
CC(C)(C)c1cc(C#N)cc(Br)c1O	98.6% (active)	98.7% (active)	99.3% (active)	97.2% (active)	97.7% (active)	98.7% (active)
COc1ccc(CN2CCCN(Cc3ccc(OC)cc3OC)C2c2ccccc2)c(OC)c1	19.6%	6.9%	8.05%	17.9%	-4.6%	14.8%

SMILES	growth inhibition [1]	growth inhibition [2]	growth inhibition [3]	growth inhibition [4]	growth inhibition [5]	growth inhibition [6]
CCOC(=O)C(=O)Nc1ccccc1CC	-3%	2.9%	-12.3%	-33.5%	11.2%	-3.35%
CCCCNS(=O)(=O)c1n[nH]c(=O)[nH]c1=O	-27.1%	-10.1%	-37.9%	-12.4%	-38%	-19.2%
CNC(=O)SCC(N)C(=O)O (configuration not stated)	1.25%	-4.85%	-8.3%	-16.4%	-0.9%	2%
Cc1cccc(-c2cccc(C)c2C)c1C	-6.5%	4.75%	-1.35%	11.7%	4.2%	16.1%
Cc1cc(NS(=O)(=O)c2ccc(NC(=O)c3ccc(Cl)c4c(Nc5ccc(S(=O)(=O)N=C(N)N)cc5)c5ccccc5nc34)cc2)no1	29.9%	42.1%	31.6%	34.5%	26.4%	53.5%
CN1CCC(O)(C#N)CC1	-5.55%	2%	-13.6%	-42.6%	10.1%	-2.85%
COc1ccc(NC(=O)Oc2ccc(OC)cc2)cc1	5.75%	12.2%	0.75%	11.2%	5.5%	-16.1%
C=CCOC1OC(CO)C(O)C(O)C1O (configuration not stated)	9.8%	38%	29.2%	11.5%	7.3%	9.35%
O=c1[nH]c(CCCc2ccccc2)c(Br)c(=O)[nH]1	-1.5%	-7.65%	3.35%	-4.35%	15.1%	24.4%
O=C1c2ccccc2C(=O)N1Cc1ccc(CN2C(=O)c3ccccc3C2=O)cc1	-9%	-3.75%	-16%	-12.2%	-1.55%	-11.1%
C/C(=N/NC(=O)c1ccncc1)C(F)(F)F	-29.8%	5.75%	-25.9%	-6.85%	14%	7.85%
CCOC(=O)c1c(C)[nH]c(=S)c(C#N)c1-c1ccc(Cl)cc1	13%	12.1%	34.4%	4.55%	28.6%	-1.55%
CCOC(=O)C1=NN(c2ccccc2)C(=O)/C1=C\n1c(=S)sc2ccccc21	-7.25%	-24.4%	-6.5%	-16.1%	-11.8%	-2.4%
c1ccc(Nc2cc(Nc3ccccc3)ncn2)cc1	4.4%	-20.5%	3.8%	-6.5%	-2.2%	2.35%
CN(C(=O)c1ccc(Cl)cc1)C(=S)N1CCN(c2ccccn2)CC1	-66%	-33.8%	-36.6%	-3.7%	-13.9%	-43.5%
O=C(O)CCc1nc2ccccc2[nH]1	-9.3%	-4.9%	-23.8%	39.1%	-43.9%	-1%
Cc1cccc(C)c1NC(=O)C1C(=O)N(c2c(C)cccc2C)C(=O)/C1=N\NC(N)=S (configuration not stated)	-15.2%	-24.4%	-37.4%	-9.5%	-31.1%	-34.9%
O=C1C=CC(=Nc2ccc3c(c2)C(=O)c2cc(F)ccc2-3)O1	-0.35%	-6.7%	9.2%	-2.15%	1.35%	5.3%
CCCOc1ccc(OCC(=O)c2ccccc2)cc1	-23.9%	-32.5%	25.8%	5.3%	61.5%	8%
NC(=O)Nc1nc(-c2ccccc2)no1	-16.7%	7.15%	-17%	-50.6%	-6.75%	-16.1%
O=C(CCCCc1ccccc1)NO	25.4%	18.8%	14.4%	15.8%	-5.5%	33.5%
